Reference: the supplement of paper PMC11732987, “Enantioselective OTUD7B fragment discovery through chemoproteomics screening and high-throughput optimisation” (Communications Chemistry, 2025)

How the values were obtained:
Assay in all cases: log2 ratio of Biotin-Ahx-Ub-VS probe labelling (fragment/DMSO); higher = less target engagement (more negative = stronger competition), active = hit call of the paper (q ≤ 0.05, log2 ratio ≤ -1)
Conditions in all cases: compound concentration: 200 uM; treatment time: 3 h
USP19 = biological target: T1, USP19 (UniProt O94966)
T1 sequence (whole entry): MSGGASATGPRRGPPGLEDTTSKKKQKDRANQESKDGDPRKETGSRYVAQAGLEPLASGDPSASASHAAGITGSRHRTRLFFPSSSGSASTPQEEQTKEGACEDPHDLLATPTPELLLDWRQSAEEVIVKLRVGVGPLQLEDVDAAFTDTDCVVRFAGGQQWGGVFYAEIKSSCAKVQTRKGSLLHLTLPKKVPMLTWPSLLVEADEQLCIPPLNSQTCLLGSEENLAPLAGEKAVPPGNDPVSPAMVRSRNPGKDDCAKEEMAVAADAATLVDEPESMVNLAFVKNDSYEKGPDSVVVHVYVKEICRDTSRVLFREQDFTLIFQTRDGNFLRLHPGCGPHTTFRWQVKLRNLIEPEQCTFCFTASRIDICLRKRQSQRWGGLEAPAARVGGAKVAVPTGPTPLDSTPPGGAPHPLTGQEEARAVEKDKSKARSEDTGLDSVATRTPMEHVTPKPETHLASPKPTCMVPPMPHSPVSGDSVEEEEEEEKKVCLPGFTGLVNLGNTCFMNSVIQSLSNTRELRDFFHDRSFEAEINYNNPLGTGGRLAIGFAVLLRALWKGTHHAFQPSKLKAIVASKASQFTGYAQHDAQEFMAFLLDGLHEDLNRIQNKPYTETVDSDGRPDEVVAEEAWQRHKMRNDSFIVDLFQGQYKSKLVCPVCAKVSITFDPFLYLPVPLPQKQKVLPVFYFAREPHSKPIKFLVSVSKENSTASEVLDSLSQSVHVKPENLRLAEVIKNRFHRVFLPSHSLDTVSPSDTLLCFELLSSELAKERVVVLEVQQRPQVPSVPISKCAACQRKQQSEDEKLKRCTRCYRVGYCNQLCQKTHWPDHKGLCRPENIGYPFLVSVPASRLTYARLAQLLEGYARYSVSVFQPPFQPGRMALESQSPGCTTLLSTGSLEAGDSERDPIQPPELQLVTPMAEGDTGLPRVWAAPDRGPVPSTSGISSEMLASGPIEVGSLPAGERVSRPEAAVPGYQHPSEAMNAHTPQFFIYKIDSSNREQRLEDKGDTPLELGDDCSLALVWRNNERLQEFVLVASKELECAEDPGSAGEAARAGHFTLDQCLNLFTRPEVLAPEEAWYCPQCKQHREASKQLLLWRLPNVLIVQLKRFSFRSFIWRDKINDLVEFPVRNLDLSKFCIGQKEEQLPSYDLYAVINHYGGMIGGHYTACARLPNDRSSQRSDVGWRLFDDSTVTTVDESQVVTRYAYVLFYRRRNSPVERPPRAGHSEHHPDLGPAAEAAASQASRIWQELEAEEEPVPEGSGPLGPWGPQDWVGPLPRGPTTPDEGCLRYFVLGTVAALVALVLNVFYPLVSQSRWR
Summary of the method: (§1)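 Average log2 ratios of fragment over vehicle were obtained by unpaired t-test from global-median-normalised Spectronaut label-free quantities. Proteins with ≥2 unique peptides were included. HEK293T lysate (495 µg per sample) was treated in triplicate with fragment at 200 µM or vehicle for 3 h, then with Biotin-Ahx-Ub-VS at 0.5 µM final for 1 h, and labelled DUBs were NeutrAvidin-enriched and run by diaPASEF LC-MS/MS.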

USP24 = USP24 (UniProt Q9UPU5)
Summary of the method: as §1

USP25 = biological target: T2, USP25 (UniProt Q9UHP3)
T2 sequence (whole entry): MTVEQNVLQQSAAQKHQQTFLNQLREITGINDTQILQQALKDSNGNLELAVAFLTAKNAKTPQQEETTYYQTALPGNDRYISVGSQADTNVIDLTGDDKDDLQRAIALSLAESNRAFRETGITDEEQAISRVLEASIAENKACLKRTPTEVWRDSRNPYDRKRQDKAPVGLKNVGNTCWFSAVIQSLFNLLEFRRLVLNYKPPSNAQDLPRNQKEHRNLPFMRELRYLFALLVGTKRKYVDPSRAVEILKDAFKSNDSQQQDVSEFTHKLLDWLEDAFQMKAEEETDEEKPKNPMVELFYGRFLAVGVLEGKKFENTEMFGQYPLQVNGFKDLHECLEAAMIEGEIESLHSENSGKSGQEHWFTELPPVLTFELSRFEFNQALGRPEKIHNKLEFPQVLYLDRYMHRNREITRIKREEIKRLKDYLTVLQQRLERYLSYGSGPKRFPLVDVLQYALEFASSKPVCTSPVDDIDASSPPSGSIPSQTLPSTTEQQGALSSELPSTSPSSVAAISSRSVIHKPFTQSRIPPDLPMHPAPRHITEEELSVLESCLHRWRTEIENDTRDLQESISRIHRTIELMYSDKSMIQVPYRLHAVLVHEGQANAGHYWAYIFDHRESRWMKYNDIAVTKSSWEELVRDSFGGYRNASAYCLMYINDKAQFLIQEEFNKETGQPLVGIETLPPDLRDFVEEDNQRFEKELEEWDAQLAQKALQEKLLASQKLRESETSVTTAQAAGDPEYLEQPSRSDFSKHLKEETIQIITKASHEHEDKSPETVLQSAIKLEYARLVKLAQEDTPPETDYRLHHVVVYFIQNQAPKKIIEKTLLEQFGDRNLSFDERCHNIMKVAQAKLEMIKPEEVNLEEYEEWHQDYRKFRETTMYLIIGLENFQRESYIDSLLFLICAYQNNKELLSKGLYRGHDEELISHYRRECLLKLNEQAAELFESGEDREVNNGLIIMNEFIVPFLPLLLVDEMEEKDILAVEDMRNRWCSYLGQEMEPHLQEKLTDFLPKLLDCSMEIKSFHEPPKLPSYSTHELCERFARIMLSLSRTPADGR
Summary of the method: as §1

USP28 = biological target: T3, USP28 (UniProt Q96RU2)
T3 sequence (whole entry): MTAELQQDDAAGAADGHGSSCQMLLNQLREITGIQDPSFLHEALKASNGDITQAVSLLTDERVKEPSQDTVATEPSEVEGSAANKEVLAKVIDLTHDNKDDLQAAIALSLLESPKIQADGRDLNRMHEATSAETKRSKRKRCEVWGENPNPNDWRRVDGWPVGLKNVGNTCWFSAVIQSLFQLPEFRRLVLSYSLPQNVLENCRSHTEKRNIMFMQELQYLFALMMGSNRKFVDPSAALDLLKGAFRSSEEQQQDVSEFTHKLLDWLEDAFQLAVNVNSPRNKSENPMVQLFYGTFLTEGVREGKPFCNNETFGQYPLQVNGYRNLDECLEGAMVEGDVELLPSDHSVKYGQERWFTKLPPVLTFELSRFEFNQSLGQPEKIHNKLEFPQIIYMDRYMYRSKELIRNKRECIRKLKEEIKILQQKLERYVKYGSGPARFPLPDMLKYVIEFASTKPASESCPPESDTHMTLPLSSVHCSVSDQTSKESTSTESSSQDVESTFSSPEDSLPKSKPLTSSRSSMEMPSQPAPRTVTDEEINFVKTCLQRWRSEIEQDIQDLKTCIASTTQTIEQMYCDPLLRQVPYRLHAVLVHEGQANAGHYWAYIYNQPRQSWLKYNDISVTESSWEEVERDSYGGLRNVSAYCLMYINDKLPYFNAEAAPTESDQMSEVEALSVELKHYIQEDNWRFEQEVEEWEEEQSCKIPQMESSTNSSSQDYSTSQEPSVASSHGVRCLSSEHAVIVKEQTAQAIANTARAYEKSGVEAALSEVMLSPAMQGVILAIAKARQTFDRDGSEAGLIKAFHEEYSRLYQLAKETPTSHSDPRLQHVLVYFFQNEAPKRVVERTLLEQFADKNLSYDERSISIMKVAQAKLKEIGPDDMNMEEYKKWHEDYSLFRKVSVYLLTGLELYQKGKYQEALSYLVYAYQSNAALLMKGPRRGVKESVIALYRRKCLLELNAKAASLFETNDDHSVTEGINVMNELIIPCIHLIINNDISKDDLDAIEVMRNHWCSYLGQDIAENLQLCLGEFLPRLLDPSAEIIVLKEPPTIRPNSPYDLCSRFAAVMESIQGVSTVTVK
Summary of the method: as §1

Measured: log2 ratio of Biotin-Ahx-Ub-VS probe labelling

USP24, sequence (Q9UPU5 whole entry): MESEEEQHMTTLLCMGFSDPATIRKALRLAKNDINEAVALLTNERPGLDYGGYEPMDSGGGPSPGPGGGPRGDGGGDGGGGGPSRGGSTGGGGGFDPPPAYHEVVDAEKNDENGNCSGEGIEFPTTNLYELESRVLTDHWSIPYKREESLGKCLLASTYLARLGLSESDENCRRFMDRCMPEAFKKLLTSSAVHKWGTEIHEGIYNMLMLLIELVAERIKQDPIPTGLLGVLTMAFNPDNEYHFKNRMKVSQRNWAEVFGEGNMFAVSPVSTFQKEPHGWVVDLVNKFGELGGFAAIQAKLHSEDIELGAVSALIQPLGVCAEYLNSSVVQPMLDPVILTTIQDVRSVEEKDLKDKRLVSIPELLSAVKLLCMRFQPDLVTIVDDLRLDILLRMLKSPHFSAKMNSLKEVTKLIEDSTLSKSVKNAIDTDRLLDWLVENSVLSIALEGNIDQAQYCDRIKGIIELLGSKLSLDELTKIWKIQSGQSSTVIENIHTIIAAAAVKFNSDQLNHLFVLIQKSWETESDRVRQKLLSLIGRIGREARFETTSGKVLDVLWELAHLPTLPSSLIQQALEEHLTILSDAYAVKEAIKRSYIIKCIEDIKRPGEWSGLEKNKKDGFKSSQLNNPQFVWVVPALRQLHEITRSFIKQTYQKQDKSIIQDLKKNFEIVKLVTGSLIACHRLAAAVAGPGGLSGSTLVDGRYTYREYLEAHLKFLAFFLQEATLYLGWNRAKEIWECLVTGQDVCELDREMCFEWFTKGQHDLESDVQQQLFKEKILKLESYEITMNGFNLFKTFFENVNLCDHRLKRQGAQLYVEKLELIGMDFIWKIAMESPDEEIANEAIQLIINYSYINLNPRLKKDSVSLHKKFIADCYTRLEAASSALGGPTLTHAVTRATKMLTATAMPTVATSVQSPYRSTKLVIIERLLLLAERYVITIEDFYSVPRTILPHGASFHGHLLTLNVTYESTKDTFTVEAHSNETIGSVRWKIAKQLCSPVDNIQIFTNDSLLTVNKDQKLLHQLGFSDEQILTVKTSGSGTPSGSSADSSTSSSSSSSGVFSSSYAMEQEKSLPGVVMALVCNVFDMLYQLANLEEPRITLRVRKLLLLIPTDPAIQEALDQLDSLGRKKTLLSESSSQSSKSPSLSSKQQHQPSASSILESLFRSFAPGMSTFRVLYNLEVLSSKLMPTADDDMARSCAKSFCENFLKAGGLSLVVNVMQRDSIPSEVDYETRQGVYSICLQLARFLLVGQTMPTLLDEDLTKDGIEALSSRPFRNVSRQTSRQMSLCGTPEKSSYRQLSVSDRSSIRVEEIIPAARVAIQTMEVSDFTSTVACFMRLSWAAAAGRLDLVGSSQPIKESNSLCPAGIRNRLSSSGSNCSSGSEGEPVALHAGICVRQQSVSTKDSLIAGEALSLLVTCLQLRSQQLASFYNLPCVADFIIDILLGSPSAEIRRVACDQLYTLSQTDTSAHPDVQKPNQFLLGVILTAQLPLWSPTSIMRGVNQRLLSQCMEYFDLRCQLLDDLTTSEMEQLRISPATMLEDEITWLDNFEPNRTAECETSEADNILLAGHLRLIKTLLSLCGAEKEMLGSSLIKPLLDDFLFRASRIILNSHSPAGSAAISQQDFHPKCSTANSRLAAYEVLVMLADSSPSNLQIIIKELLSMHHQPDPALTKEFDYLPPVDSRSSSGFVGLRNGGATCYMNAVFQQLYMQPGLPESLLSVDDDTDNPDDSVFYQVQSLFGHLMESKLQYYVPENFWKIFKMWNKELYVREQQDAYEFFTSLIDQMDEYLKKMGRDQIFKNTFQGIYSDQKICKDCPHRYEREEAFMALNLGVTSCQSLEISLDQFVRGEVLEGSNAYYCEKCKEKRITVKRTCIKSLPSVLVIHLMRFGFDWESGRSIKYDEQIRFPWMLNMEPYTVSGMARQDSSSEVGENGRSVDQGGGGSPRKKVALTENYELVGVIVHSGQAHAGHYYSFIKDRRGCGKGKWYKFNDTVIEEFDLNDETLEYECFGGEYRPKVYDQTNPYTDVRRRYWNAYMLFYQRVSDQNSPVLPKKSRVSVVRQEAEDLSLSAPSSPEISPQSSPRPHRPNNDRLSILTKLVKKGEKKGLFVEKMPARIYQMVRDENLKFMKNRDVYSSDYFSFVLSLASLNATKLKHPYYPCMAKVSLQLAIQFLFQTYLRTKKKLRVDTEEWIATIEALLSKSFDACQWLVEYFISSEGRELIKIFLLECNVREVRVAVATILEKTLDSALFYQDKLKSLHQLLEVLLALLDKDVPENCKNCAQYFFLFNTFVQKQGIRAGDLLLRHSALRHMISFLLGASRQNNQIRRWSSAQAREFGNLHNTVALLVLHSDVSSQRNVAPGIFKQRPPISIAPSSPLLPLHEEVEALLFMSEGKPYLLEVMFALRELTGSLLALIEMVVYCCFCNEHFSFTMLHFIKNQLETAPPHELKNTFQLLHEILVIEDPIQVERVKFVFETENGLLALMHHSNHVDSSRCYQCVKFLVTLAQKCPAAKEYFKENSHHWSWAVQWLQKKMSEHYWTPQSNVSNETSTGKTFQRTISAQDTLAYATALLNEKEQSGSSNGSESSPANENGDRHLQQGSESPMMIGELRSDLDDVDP

Cc1noc(N2CCN(C(=O)CCl)CC2)n1.Cl
inactive: USP19 -0.238 | USP24 -0.00876 | USP25 -0.13 | USP28 -0.444
